The values that follow come from PubChem BioAssay (EPA / NIEHS).

Inconclusive results are not listed. The source made the active and inactive calls. The calls were made as follows: active = hit-call score of the fitted dose curve at least 0.9, where 1 is the maximum; inconclusive = response in the unintended direction; inactive = score below 0.9.

This assay in a line: ACEA_ER_AUC_viability: ACEA Biosciences xCELLigence Real-Time Cell Analysis on Estrogen Receptor Agonism for Viability (AID 2283782).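 Also: hit means loss of impedance signal meaning reduced cell growth or viability.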 In a few lines: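 Read-out: real-time electrical impedance (RT-CES) area under curve, loss of signal taken as reduced viability, normalized to DMSO baseline. T-47D cells, charcoal-stripped serum medium, compounds up to 100 uM final, continuous exposure, 80 h.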
In general, AC50 refers to the concentration at which the activity in the assay is half-maximal. For the molecule `O=C(OCCc1ccccc1)c1ccccc1`, the AC50 was 85.9 µM (active).

Take `CC(=O)/C=C/C1C(C)=CCCC1(C)C` (stereo not given): the outcome was inactive. The same measure, in the same setting: to `Clc1cc(Cl)c(Cl)c(Cl)c1Cl` belongs “inactive”. Consider `C[Si](C)(C)N[Si](C)(C)C`, for which the result was inactive. Consider `O=C(Nc1ccccc1)c1cc(Cl)ccc1O`, for which the concentration at half-maximal activity (AC50) is 82.1 µM (active). With `CCOC(=O)CC(=O)c1ccccc1`, the AC50 was 50 µM (active). On to `Nc1nc(N)nc(-c2ccccc2)n1`, for which the result was inactive. Regarding `CCCCC/C=C\C/C=C\CCCCCCCC(=O)O`, the AC50 was 81.4 µM (active).

Consider `c1ccc2sc(SSN3CCOCC3)nc2c1`, for which the AC50 is 84.8 µM (active).

Turning to `CCCC1CCCC(=O)O1` (stereo not given), the result was inactive. Same read-out and setting: to `CC(C)[N+](C)(CCOC(=O)C1c2ccccc2Oc2ccccc21)C(C)C` belongs “inactive”.

`CCNc1nc(NC(C)(C)C)nc(OC)n1`: the AC50 was 26.2 µM (active). Consider `CCC(C)(O)CCCC(C)C` (stereo not given), for which the molecule was classed as inactive. The same measure, in the same setting: for `CCCCCCCCCCCC(=O)N(C)CC(=O)O` the value was “inactive”. With `O=C(O[C@@H]1Cc2c(O)cc(O)cc2O[C@@H]1c1cc(O)c(O)c(O)c1)c1cc(O)c(O)c(O)c1`, the concentration at half-maximal activity (AC50) was 61 µM (active).

As to `Cc1noc(NS(=O)(=O)c2ccc(N)cc2)c1C`, the result was inactive. In the case of `Oc1c(Cl)cc(Cl)c(Cl)c1Cl`, the AC50 was 90.9 µM (active). On to `COc1nccnc1CC(C)C`, for which the result was inactive. On the same count and under the same terms, to `C=C(C)C(=O)OCCCCCCCCCCCC` belongs “inactive”. `C=C(C)C1CC=C(C)C(OC(C)=O)C1` (stereo not given): the concentration at half-maximal activity (AC50) was 81.5 µM (active). The same measure, in the same setting: for `O=C(OCc1ccccc1)c1ccc(O)cc1` the value was 82.6 µM (active). In the case of `CC(C)OC(=O)c1ccccc1`, the call was inactive. For the molecule `CC(C)(C)N`, the molecule was classed as inactive. Same read-out and setting: for `CCC1COC(=O)O1` (stereo not given) the value was “inactive”; for `C=Cc1cccc(C)c1`, “inactive”.
